# ALDH1A1 block: inhibitors of human aldehyde dehydrogenase 1A1. Purified ALDH1A1, NADH fluorescence, propionaldehyde substrate. Potency, µM (titrated, usually from 75.3 µM), usual class: inhibitors. 220,000 tested, 7.3% active. AID 1030; active means well fitted inhibition curve with a large enough effect, not every such curve was filed as active; inconclusive means small, poorly fitted or top-dose-only effect, or another doubt; inactive means no such curve, though single readings can be large or run the other way
# NPSR antagonist: blocks cAMP signaling of the human neuropeptide S receptor | Q6W5P4 | CHO-NPSR cells, cAMP TR-FRET, antagonist mode | Potency, µM (doses to about 38.3 µM), usual class: inhibitors | 220,000 tested, 1% active | AID 1461; further: nearly all actives have a fitted effect of over 50% in size
# Target sequence (Q6W5P4 whole entry, looked up): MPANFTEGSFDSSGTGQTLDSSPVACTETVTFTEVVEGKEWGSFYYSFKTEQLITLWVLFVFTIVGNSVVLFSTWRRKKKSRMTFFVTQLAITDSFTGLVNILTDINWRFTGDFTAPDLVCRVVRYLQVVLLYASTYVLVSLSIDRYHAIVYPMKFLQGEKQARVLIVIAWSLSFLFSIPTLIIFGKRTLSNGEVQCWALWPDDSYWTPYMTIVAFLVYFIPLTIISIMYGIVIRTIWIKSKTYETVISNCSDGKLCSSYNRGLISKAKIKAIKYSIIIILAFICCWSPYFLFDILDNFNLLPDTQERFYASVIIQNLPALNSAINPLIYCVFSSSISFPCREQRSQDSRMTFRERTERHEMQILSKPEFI
# HPGD inh: HPGD (human) dehydrogenase inhibition; P15428; purified HPGD, NADH fluorescence kinetic, PGE2 substrate; Potency, µM, most hits filed as inhibitors; 150,000 tested, 4.3% active; AID 894; active means well fitted inhibition curve with a large enough effect, not every such curve was filed as active; inconclusive means small, poorly fitted or top-dose-only effect, or another doubt; inactive means no such curve, though single readings can be large or run the other way
#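 NADH formation kinetics: reaction with 30 uM PGE2 and 1 mM NAD+ (final), 20 nM enzyme, Tris-HCl pH 8 with Tween 20, after 15 min compound preincubation at room temperature. Fluorescence change, last versus first of five reads.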
# 12-hLO inh: 12-hLO (ALOX12) enzyme inhibition; purified 12-hLO, xylenol orange hydroperoxide absorbance; P18054; Potency, µM (top dose mostly 57.1 µM), most hits filed as inhibitors; 150,000 tested, 0.12% active; further: nearly all actives have a fitted effect of over 55% in size
#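 Hydroperoxide output read as Fe(III)-xylenol orange absorbance, 573-to-405 nm ratio, after 30 min reaction with 40 uM arachidonic acid. Enzyme: 150 nM purified human 12hLO, 15 min compound preincubation; 25 mM Hepes pH 7.0, room temperature.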
# IMPase cell inh: membrane-permeable compound that blocks inositol monophosphatase | inhibition (IP1 accumulation), % at 46.1 µM | AID 901 | 120,000 tested, under 10 active | CHO-M1 cells, IP1 accumulation, HTRF TR-FRET ratio; active means well fitted curve in the direction sought with a large enough effect in the signal ratio, not every such curve was filed as active; inconclusive means small, poorly fitted or top-dose-only effect, or a change in a side signal; inactive means no such curve, though single readings can be large or run the other way; the % refers to the signal ratio;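 further: cells stimulated with carbachol in lithium chloride buffer; higher means more IMPase inhibition seen as more IP1 and lower FRET ratio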
# Target sequence (P97697 whole entry, looked up): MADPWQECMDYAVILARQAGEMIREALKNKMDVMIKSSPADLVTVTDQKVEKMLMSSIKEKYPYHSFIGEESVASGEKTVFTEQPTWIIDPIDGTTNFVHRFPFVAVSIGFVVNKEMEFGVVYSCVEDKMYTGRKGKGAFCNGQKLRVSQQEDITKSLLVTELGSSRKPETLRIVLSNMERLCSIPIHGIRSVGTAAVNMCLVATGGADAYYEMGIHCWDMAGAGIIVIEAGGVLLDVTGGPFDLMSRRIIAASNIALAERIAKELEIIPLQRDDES
#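 CHO-M1, 2000 cells/well, cultured 16–30 h; cpd up to 46 uM; carbachol (50 uM solution, stimulation buffer w/ 50 mM LiCl, pH 7.4), 30 min 37C; IP-One TR-FRET, 10 min RT; Ex 320/Em 665, 620; Hill-fit AC50.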
# IMPase Li inh: cell-permeable IMPase inhibitors with lithium potentiation | CHO-M1 cells, IP1 TR-FRET (IP-One), carbachol + lithium | 210,000 tested, 0.35% active | Potency, µM (top dose mostly 59.4 µM), most hits filed as inhibitors;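 further: IP1 builds up when IMPase is blocked and the TR-FRET signal falls; nearly all actives have a fitted effect of over 50% in size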
#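 CHO cells stably expressing M1 receptor (2000/well) were cultured 16–30 h, then exposed to compounds with a small lithium addition for 30 min at 37C. IP1 was measured by TR-FRET competition; AC50 from Hill fits.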
# Numbers stand for hits; n = inactive; u = inconclusive; x = no result given; [ ] = remark or other dose. Only some compounds are listed: those with a hit (about 8.9% of all), similar ones and a draw of the others. Unless noted, the call rests on the fitted dose curve; in most records, active means well fitted curve in the direction sought with a large enough effect; inconclusive means small, poorly fitted or top-dose-only effect, or another doubt; inactive means no such curve, though single readings can be large; an effect the other way counts as inactive or inconclusive.
SMILES,ALDH1A1 block,NPSR antagonist,HPGD inh,12-hLO inh,IMPase cell inh,IMPase Li inh
CCOC(=O)Cc1csc(NC(=S)NC(=O)c2ccc(C)cc2)n1,39.8µM,u,x,n,n,x
Nc1nc(SCC(=O)Nc2ccccc2)[nH]c(=O)c1-c1ccccc1,n,n,n,n,n,n
O=[N+]([O-])c1cc2c(cc1/C=N\NS(=O)(=O)c1ccccc1)OCO2,1.58µM,n,n,n,n,n
S=c1[nH]nc(-c2ccco2)n1/N=C/c1ccc(Cl)cc1Cl,u,n,2.24µM,n,n,n
O=C(O)c1ccc(NC(=O)c2cccc(N3C(=O)C4C5CCC(C5)C4C3=O)c2)cc1 (stereo unspecified),n,n,n,n,x,n
COc1ccc2o/c(=N\O)c(C(=O)Nc3ccccc3OC)cc2c1,u,n,13µM,n,n,n
O=S(=O)(c1ccccc1F)N1CCN(C(=S)NCc2ccccc2)CC1,16µM,n,x,x,x,n
O=C(CSc1ncn(-c2ccccc2)n1)N1CCN(c2ccccc2)CC1,14µM,n,28µM,n,n,n
O=C(O)CC1C(=O)NCCN1C/C=C/c1ccccc1 (stereo unspecified),u,n,n,n,n,n
Cc1ccc(C)c(/C(O)=C2/C(=O)C(=O)N(CCN3CCOCC3)C2c2ccco2)c1 (stereo unspecified),10µM,n,u,n,n,n
O=c1c2cnn(-c3ccccc3)c2nnn1/N=C/c1cccnc1,0.398µM,n,n,n,n,n
O=C(CSc1nc(C2CC2)nc2ccccc12)N1c2ccccc2Sc2ccc(C(F)(F)F)cc21,n,7.9µM,n,n,n,n
Cc1ccc2cc(C)c3nnc(SCC(=O)N4CCCc5ccccc54)n3c2c1C,u,u,n,n,n[1.84 µM],n
CN(C)CCNS(=O)(=O)c1ccc(Cl)cc1,n,u,n,n,n,n
O=C(/C=C/c1ccc([N+](=O)[O-])cc1)NCc1ccco1,n,n,n,n,n,n
C#CCOCCOCCOCCNc1nc(N2CCOCC2)nc(N2CCN(C(=O)[C@H](Cc3ccc(O)cc3)n3cc([C@@H](N)C(C)CC)nn3)CC2)n1 (stereo partly specified),n,n,x,x,x,n
N#Cc1c(NC(=S)NC(=O)c2ccccc2)sc2c1CCC2,14µM,n,n,n,x,n
Cc1ccc(O)c(C(=O)c2cnc3onc(-c4ccc(F)cc4)c3c2)c1,14µM,n,13µM,n,x,n
COc1ccc(CNc2cc(NCCCO)c([N+](=O)[O-])c3nonc23)cc1,10µM,n,x,x,x,n
CN(CC(=O)NC1CCCCC1)S(=O)(=O)c1cccc2nsnc12,n,n,n,n,n,n
O=C(Nc1ccccc1N1CCOCC1)C1CCN(S(=O)(=O)c2ccc(F)cc2)CC1,n,n,n,n,x,n
C=CCOC(=O)C1=C(C)NC(=S)NC1/C=C/c1ccccc1 (stereo unspecified),0.0447µM,n,n,u,n,n
Cn1nnnc1SCCNCc1cc(Cl)ccc1OCc1ccccc1,13µM,n,n,n,x,n
O=C(c1ccco1)N1CCCSC1=Nc1ccccc1,n,n,n,n,n,n
Cc1ccc(S(=O)(=O)Nc2nc3c(s2)C(=O)CC(C)(C)C3)cc1,32µM,n,x,x,x,n
SMILES,ALDH1A1 block,NPSR antagonist,HPGD inh,12-hLO inh,IMPase cell inh,IMPase Li inh
COc1ccc(/C=C2/C(=O)ON=C2c2ccccc2)cc1OC,22µM,u,10µM,n,n,n
Cc1nnsc1C(=O)N(Cc1ccccc1)C(C)C,x,n,x,x,x,x
COc1ccc(C2CC(=O)Oc3ccc(O)cc32)cc1 (stereo unspecified),u,x,n,n[0.00818 µM],x,n
O=C(CSc1nc2c(sc3ccccc32)c(=O)n1Cc1ccccc1)NCC1CCCO1 (stereo unspecified),n,n,n,n,n,n
COCCSc1ccccc1C(=O)N1CCC(Cc2ccccc2)CC1,n,n,x,x,x,n
Cc1nn(-c2ccccc2)c(C)c1/C=C/C(=O)OCC(=O)Nc1ncc(Cl)cc1Cl,u,n,u,n,x,n
Nc1nnc(-c2ccc(Cl)c([N+](=O)[O-])c2)s1,28.2µM,n,x,x,x,n
COc1cccc(C2N(c3cccc(Cl)c3)C(=O)C3CCCN32)c1 (stereo unspecified),n,n,n,n,n,n
Cc1cccc2sc(NC(=O)C3CCCN(S(=O)(=O)c4cccc5nonc45)C3)nc12 (stereo unspecified),n,n,n,n,n,n
Cc1sc2nc(-c3cccnc3)[nH]c(=O)c2c1-c1ccccc1,u,n,x,x,x,n
Clc1ccc(C2=NNC(=NCc3ccc4c(c3)OCO4)SC2)cc1,22µM,n,x,n,n,x
CC1(C)Cc2nc3oc4c(NCc5ccccc5)ncnc4c3cc2CO1,u,n,u,n,n,n
O=C1c2ccccc2-c2n[nH]c3cccc1c23,3.16µM,n,n,n,n,n
O=C1C=C(NCCO)C(=O)c2cnccc21,n,x,n,n,x,n
CN(C)C=NC(=O)/C(C#N)=C1\CCc2ccccc2N1,n,n,n,n,n,n
N#Cc1cc2sc3nnc(-c4ccncc4)n3c2cc1C#N,n,n,n,n,n,n
Cc1ccc(NS(=O)(=O)c2cc(NC(=O)c3ccc4c(c3)NC(=O)CS4)ccc2Cl)c(C)c1,10µM,n,x,x,x,n
Cc1cc(C)c(C)c(OCC(=O)NCC2CCCO2)c1 (stereo unspecified),n,n,u,n,n,n
c1cncc(-c2nnc(SCc3cccc4ccccc34)o2)c1,n,n,25µM,n,n,n
CC(=O)c1cccc(N2Cc3ccccc3C2=NC(=O)CCl)c1,3.5µM,n,x,x,x,n
Cc1nc(NCCc2ccccc2F)c(C#N)c(C)c1[N+](=O)[O-],14.1µM,n,n,n,n[1.84 µM],n
Cc1ccc2[nH]c(=O)c(CN(Cc3nnnn3C3CCCC3)C3CCCCC3)cc2c1,25.1µM,n,n,n,n,n
O=C(COc1ncnc2ccccc12)N1CCOCC1,n,n,n,n,n,n
Cc1ccc(S(=O)(=O)Oc2ccc(/C=C(/NC(=O)c3ccccc3)C(=O)O)cc2)cc1,13µM,n,x,x,x,n
CCc1cc(C(=O)OC)c(NC(=O)CCC(=O)O)s1,17.8µM,n,12.6µM,n,n,n
SMILES,ALDH1A1 block,NPSR antagonist,HPGD inh,12-hLO inh,IMPase cell inh,IMPase Li inh
Cc1cc(C)nc(SCC(=O)OCN2C(=O)c3ccccc3C2=O)n1,10µM,n,n,n,n,n
CN(C)/C=C1\C(=O)ON=C1c1ccccc1,n,n,x,x,x,n
Oc1oc(-c2ccco2)nc1C=Nc1cccc(Cl)c1,n,n[7.67 µM],n,n,n,n
FC(F)(F)c1nc(-c2cccs2)ncc1-c1nnnn1-c1ccc(Cl)cc1,u,u,u,n,n,n
CCOC(=O)C1(N(CC)CC)Sc2cc(C)ccc2NC1=O (stereo unspecified),u,n,n,n,n,n
CCCCc1cc(=O)oc2cc(OCc3cc(OC)c(OC)c(OC)c3)c(Cl)cc12,n,n,n,n,u,n
CC1(C)CC(=O)C(CC2=C(N)CC(C)(C)CC2=O)=C(N)C1,x,n,x,x,x,x
